# Over roughly 3,700 sequences, “z-score” has its median near 4; the highest 2% begin near 8.4. The list comes from a sample in which the highest values are over-represented; it also holds similar and randomly drawn sequences.
# Legend:
# PU.1 (IVT) [1] = target: PU.1 (IVT) (UniProt P17947 1-270); assay: protein-binding microarray (PBM); 20 mM HEPES pH 7.9, 100 mM NaCl, 1 mM DTT, 0.2 mg/mL BSA, 0.02% Triton X-100, 2% milk, 0.4 mg/mL salmon testes DNA; 1 h; temperature not stated; high values mean tight binding; settings: dsDNA, one strand shown
# Procedure, shortened: (§1)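 Untagged full-length PU.1 was produced by coupled human in vitro transcription/translation and incubated for 1 h on custom double-stranded DNA microarrays in HEPES pH 7.9 containing 100 mM NaCl, 2% milk and salmon testes DNA. Each array carried 20-bp genomic sites and single-nucleotide variants, with 10 probes per site (5 per orientation). Bound protein was detected with anti-PU.1 followed by a fluorescent secondary antibody. Binding values are z-scores calculated from scanned fluorescence after linear-regression normalisation.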
# PU.1 (IVT) [2] = target: PU.1 (IVT) (UniProt P17947 1-270); assay: as above; settings: dsDNA, one strand shown; remark: listed apart in the source
# Procedure, shortened: as §1
Sequence,binding signal (PU.1 (IVT) [1]),binding signal (PU.1 (IVT) [2])
GCCTAGCACAAAAAAAGGAAGTGAAAGTAGTGCTAGGTCTTGATTCGCTTGACGCTGCTG,6.78 z-score,
GCCTAGCACGGTGGGAGGAAGTGATCGGTGTGCTAGGTCTTGATTCGCTTGACGCTGCTG,,3.72 z-score
GCCTAGCACGAAAAGGGGAAGTGAGGGATGTGCTAGGTCTTGATTCGCTTGACGCTGCTG,7.81 z-score,
GCCTAGCACGAAAAAAGGAAGTTGCACAGGTGCTAGGTCTTGATTCGCTTGACGCTGCTG,6.42 z-score,
GCCTAGCACTGGGAGGAGAAGTGAAACCTGTGCTAGGTCTTGATTCGCTTGACGCTGCTG,1.37 z-score,
GCCTAGCACTGAAAGAGGAATTGCAACCAGTGCTAGGTCTTGATTCGCTTGACGCTGCTG,2.04 z-score,
GCCTAGCACGAAAAGAGGAAGTCTGAAAAGTGCTAGGTCTTGATTCGCTTGACGCTGCTG,7.48 z-score,
GCCTAGCACGAAAAGAGGAAGTTAAAGAAGTGCTAGGTCTTGATTCGCTTGACGCTGCTG,8.52 z-score,
GCCTAGCACGAAAAGAGGAAGTGAAGTTAGTGCTAGGTCTTGATTCGCTTGACGCTGCTG,8.28 z-score,
GCCTAGCACAGTTGGAGGAAGTGGCACTTGTGCTAGGTCTTGATTCGCTTGACGCTGCTG,2.78 z-score,
GCCTAGCACGAAAACAGGAAGTGGGGATGGTGCTAGGTCTTGATTCGCTTGACGCTGCTG,7.43 z-score,
GCCTAGCACCAAAAGAGGAAGTTGGCAAAGTGCTAGGTCTTGATTCGCTTGACGCTGCTG,8.72 z-score,
GCCTAGCACCAAAAGAGGAAGTGGTATCAGTGCTAGGTCTTGATTCGCTTGACGCTGCTG,8.24 z-score,
GCCTAGCACCAAAAGAGGAACTGCTGCTGGTGCTAGGTCTTGATTCGCTTGACGCTGCTG,6.83 z-score,
GCCTAGCACCAAAAGAGGAAGTCAGAGAGGTGCTAGGTCTTGATTCGCTTGACGCTGCTG,7.94 z-score,
GCCTAGCACCAAAAGAGGAAGTGGTGAAAGTGCTAGGTCTTGATTCGCTTGACGCTGCTG,8.4 z-score,
GCCTAGCACCAAAAGAGGAAGTGGCATATGTGCTAGGTCTTGATTCGCTTGACGCTGCTG,8.01 z-score,
GCCTAGCACCAAAAGAGGAAGTCAAGCTGGTGCTAGGTCTTGATTCGCTTGACGCTGCTG,7.88 z-score,
GCCTAGCACCAAAGAAGGAAGTGAAACTGGTGCTAGGTCTTGATTCGCTTGACGCTGCTG,4.74 z-score,
GCCTAGCACCAAAAGAGGAAGTGAAGCTGGTGCTAGGTCTTGATTCGCTTGACGCTGCTG,8.37 z-score,
GCCTAGCACTGAGAGAGGAAGTAACTTAAGTGCTAGGTCTTGATTCGCTTGACGCTGCTG,,5.44 z-score

Sequence,binding signal (PU.1 (IVT) [1]),binding signal (PU.1 (IVT) [2])
GCCTAGCACCTGCCAGGGAAGTGAAATCAGTGCTAGGTCTTGATTCGCTTGACGCTGCTG,1.1 z-score,
GCCTAGCACGAGAAGAGGAAGTGAGATCTGTGCTAGGTCTTGATTCGCTTGACGCTGCTG,6.45 z-score,
GCCTAGCACAAAAAGAGGAAGAGGGGACAGTGCTAGGTCTTGATTCGCTTGACGCTGCTG,5.23 z-score,
GCCTAGCACAAAAAAGGGAAGTGAAAATAGTGCTAGGTCTTGATTCGCTTGACGCTGCTG,7.69 z-score,
GCCTAGCACAAAAAAGGGAAGTGACATACGTGCTAGGTCTTGATTCGCTTGACGCTGCTG,7.76 z-score,
GCCTAGCACAAAAAAGGGAAGTGCCATAAGTGCTAGGTCTTGATTCGCTTGACGCTGCTG,7.55 z-score,
GCCTAGCACAAAAAGGGGAAGTGACATAAGTGCTAGGTCTTGATTCGCTTGACGCTGCTG,8.47 z-score,
GCCTAGCACAAAGTGGGGAAGTGACAAAAGTGCTAGGTCTTGATTCGCTTGACGCTGCTG,,3.36 z-score
GCCTAGCACAAAAAAGGGAAGTGATTTAAGTGCTAGGTCTTGATTCGCTTGACGCTGCTG,8.59 z-score,
GCCTAGCACGAAAAGAGGAACCGTATGGTGTGCTAGGTCTTGATTCGCTTGACGCTGCTG,5.79 z-score,
GCCTAGCACTAAAAGAGGAAGTAGCCAAAGTGCTAGGTCTTGATTCGCTTGACGCTGCTG,8.23 z-score,
GCCTAGCACTAAAAGAGGAAGTGCAACCAGTGCTAGGTCTTGATTCGCTTGACGCTGCTG,8.29 z-score,
GCCTAGCACTAAAAGAGGAAGAGGAAGAAGTGCTAGGTCTTGATTCGCTTGACGCTGCTG,,5.75 z-score
GCCTAGCACTAAAAGAGGAAGTGACCTCAGTGCTAGGTCTTGATTCGCTTGACGCTGCTG,7.82 z-score,
GCCTAGCACTAAAAGAGGAAGTAGGAATAGTGCTAGGTCTTGATTCGCTTGACGCTGCTG,8.36 z-score,
GCCTAGCACTAAAAGAGGAAGTGCATTCAGTGCTAGGTCTTGATTCGCTTGACGCTGCTG,8.5 z-score,
GCCTAGCACAGCAGGAGGAAGTGGGTGGAGTGCTAGGTCTTGATTCGCTTGACGCTGCTG,,3.97 z-score
GCCTAGCACAAAAAAAGGAAATGAAATTAGTGCTAGGTCTTGATTCGCTTGACGCTGCTG,3.65 z-score,
GCCTAGCACCAAAAGAGGAAGAGTCTGACGTGCTAGGTCTTGATTCGCTTGACGCTGCTG,4.26 z-score,
GCCTAGCACACAAAAAGGAACTGTTCCCCGTGCTAGGTCTTGATTCGCTTGACGCTGCTG,2.27 z-score,

# Source: paper PMC6451091, “NextPBM: a platform to study cell-specific transcription factor binding and cooperativity”
